A value given as a limit tells only on which side of the number the result lay.

From publication PMC5540273 (PLoS ONE, 2017) come the findings set out here.
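Also: kd values determined as follow-up on hits from a single-replicate KINOMEscan panel screen.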

The first assay relates to BLK.
On to `COc1cc2nccc(Nc3ccc(NC(=O)c4ccc(C)cc4)c(O)c3)c2cc1OC.Cl` [GW440132], for which the Kd turned out to be 230 nM.
In the case of `Cc1ccc(C(=O)Nc2ccc(Nc3ccnc4cc(-c5ccccn5)ccc34)cc2O)cc1.Cl` [GW440146], the affinity, expressed as Kd, was 63 nM.
In turn, `Cl.NC(=O)c1cccc(Nc2nccc(Nc3ccc(Oc4cccc(Cl)c4)c(Cl)c3)n2)c1` [GW659008] returned an equilibrium dissociation constant (Kd) of 2600 nM. Against the preceding compound, the Kd is about 41-fold higher.

The subject of the next assay is BRAF.
Consider `COC(=O)c1c(-c2ccccc2)c2cc(C(=O)O)ccc2c(=O)n1Cc1ccccc1`, for which the affinity, expressed as Kd, was 50 nM.
As to `Cl.O=C(Nc1cccc(-c2nn3ncccc3c2-c2ccnc(Nc3cccnc3)n2)c1)c1c(F)cccc1F` [GSK312879], the Kd turned out to be 62 nM.
As to `CC(=O)Nc1nc2cnc(Nc3cc(NC(=O)c4cccc(CCC#N)c4)ccc3C)nc2s1`, the Kd is more than 10000 nM.
On the same count and under the same terms, then `CN(C)CCN(C)C(=O)c1cc(-c2ccncc2)c(-c2ccc(Cl)c(O)c2)o1.Cl.Cl` [SB-710397], with 45 nM.
The compound `Cc1cccc(-c2nc(-c3ccc(S(C)(=O)=O)cc3)sc2-c2ccnc(NCCc3ccccc3)c2)c1` gave an equilibrium dissociation constant (Kd) of 81 nM.
`COC(=O)c1c(-c2ccccc2)c2cc(OC)ccc2c(=O)n1Cc1ccccc1` yielded a dissociation constant Kd of 61 nM. The Kd values of the last two compounds are within 1.5-fold of each other.

The subject of a further assay is BRSK1.
With `O=C(Nc1n[nH]c2nc(-c3nccs3)c(Br)cc12)C1CC1` [SB-742251], the Kd was determined as 230 nM.
In turn, `O=C(Nc1n[nH]c2nc(-c3nccs3)c(Br)cc12)C1CCCC1` [SB-742609] had a Kd of 430 nM.
In turn, `CS(=O)(=O)c1ccc(-c2c(-c3ncn[nH]3)sc(N3CCOCC3)c2C#N)cc1` gave a dissociation constant Kd of more than 10000 nM.
As for `CCn1c(-c2ccccn2)nc2cnccc21` [SB-736398], the dissociation constant Kd was more than 10000 nM.
`Cc1ccc(NC(=O)Nc2cccc(Cl)c2)cc1-c1ccc(C(=O)Nc2ccncc2)cc1` [GSK1398468]: the equilibrium dissociation constant (Kd) was more than 10000 nM.
As to `Cc1ccc(NC(=O)Nc2cc(C(C)(C)C)nn2-c2ccccc2)cc1` [GSK1014915], the Kd is more than 10000 nM.

The test system of the next assay is BRSK2.
`O=C(Nc1n[nH]c2nc(-c3nccs3)c(Br)cc12)C1CC1` [SB-742251] registered a Kd of 140 nM.
For the compound `O=C(Nc1n[nH]c2nc(-c3nccs3)c(Br)cc12)C1CCCC1` [SB-742609], the dissociation constant (Kd) came to 330 nM.
On the same count and under the same terms, then `COc1ccccc1CNC(=O)c1cc(C(=O)c2ccccc2C)c[nH]1` [GSK364507], with more than 10000 nM.

The test system of another assay is CAMK1G.
Compound `Cc1cccc(-c2nc(C)cc(Nc3ccncc3)n2)n1` [GSK257997] gave a Kd of more than 10000 nM.
Consider `CN1C(=O)C(Nc2ccc(Cl)c(C(=O)O)c2)=C(c2ccc(Cl)cc2)C1=O` [SB-404290], for which the dissociation constant (Kd) is more than 10000 nM.
As to `O=C(Nc1n[nH]c2cc(-c3cccc(F)c3F)ccc12)C1CC1` [SB-733894], the dissociation constant Kd is more than 10000 nM.
`Cc1cc(-c2ccc3c(c2)CC[C@@H](N[C@@H](C)c2ccccc2)C3)cnc1N.Cl` [GW412617] yielded an equilibrium dissociation constant (Kd) of more than 10000 nM.

In a further assay the test system is T1, CDC2L1.
T1 construct: gene CDK11B
Compound `O=C(Nc1n[nH]c2nc(-c3nccs3)c(Br)cc12)C1CCCC1` [SB-742609] returned an equilibrium dissociation constant (Kd) of more than 10000 nM.
Same read-out and setting: to `Cc1cccc(-c2nc(C)cc(Nc3ccncc3)n2)n1` [GSK257997] belongs more than 10000 nM; to `CS(=O)(=O)c1ccc(-c2nc3n(c2-c2ccncc2)CCC3)cc1` [SKF-105942], more than 10000 nM.

The test system of the next assay is CDK9.
In turn, `O=C(Nc1n[nH]c2nc(-c3nccs3)c(Br)cc12)C1CCCC1` [SB-742609] showed a dissociation constant Kd of 2500 nM.
On to `Cc1cccc(-c2nc(C)cc(Nc3ccncc3)n2)n1` [GSK257997], for which the Kd is more than 10000 nM.
As for `CS(=O)(=O)c1ccc(-c2nc3n(c2-c2ccncc2)CCC3)cc1` [SKF-105942], the Kd is more than 10000 nM.

Usually Kd stands for a measure of binding affinity in units of concentration.
